In the library only some 0.65% were active in any assay of this set; here they are far more common.
BJeLR lethal = BJeLR cell viability loss. inhibition, % (no concentration beside the values). BJeLR (HRASV12) viability, CellTiter-Glo ATP luminescence, 48 h. 0.17% of 300,000 active; in the data active = inhibition above about 50%
ugtP null kill = growth inhibition of S. aureus ugtP deletion strain. AID 1259309. growth inhibition, % (concentration not given with the values). 0.54% of 330,000 active. S. aureus RN4220 ugtP deletion, OD600 growth, 16 h; in the data active = growth inhibition above about 68%;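 also: plate controls were untreated wells for no effect and antibiotic for full effect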
Sa RN4220 lethal = kills Staphylococcus aureus RN4220. S. aureus RN4220 growth, OD600, 16 h. inhibition, % (no concentration beside the values). 0.33% of 330,000 active. AID 1259311; in the data active = inhibition above about 85%;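 also: plate controls were untreated cells for no effect and reference antibiotic for full effect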
The depositor's hits bear a star; · = not tested or not shown.

SMILES | BJeLR lethal | ugtP null kill | Sa RN4220 lethal
Cc1ccc(N(CCC#N)C(=O)COC(=O)C2CCN(S(=O)(=O)c3ccc4c(c3)OCCO4)CC2)cc1 | -14 | 4 | -1
O=C(CCN1C(=O)[C@@H]2Cc3ccccc3CN2C1=O)N[C@@H](C(=O)O)c1ccccc1 | -2 | -1 | 4
NC(=O)C1CCCCNc2c(F)cc([N+](=O)[O-])cc2C(=O)NC(CC(=O)O)C(=O)NCC(=O)N1 (stereo not given) | · | 0 | 4
C=C1C(=O)O[C@@H]2C[C@@H](C)[C@@H]3C=CC(=O)[C@@]3(C)[C@@H](OC(=O)CC(=O)O[C@H]3[C@@H]4C(=C)C(=O)O[C@@H]4C[C@@H](C)[C@@H]4C=CC(=O)[C@]43C)[C@H]12 | 94* | · | ·
C/C=C/c1ccc(OCCN2CCc3ccccc3C2)c(OC)c1 | 1 | -4 | 11
C[C@@H]1Cc2c(O)c(O)cc(O)c2C(=O)O1 | 0 | -2 | 1
CC1CCN(C(=O)CSc2nnc(-c3ccncc3)n2C)CC1 | 14 | 5 | 5
COc1ccc(S(=O)(=O)N2CCCC2CNC(=O)C(=O)Nc2ccc(C)cc2)cc1 (stereo not given) | -6 | 4 | 3
CCc1cccc2sc(N3CCN(C(=O)c4ccc([N+](=O)[O-])o4)CC3)nc12 | 15 | 99* | 100*
Cc1ccc(OCC(=O)NNC(=S)NC(=O)C2CCCCC2)c(C)c1 | 4 | 22 | 60
CC(=O)N1CCC(=NNc2ccc(S(N)(=O)=O)cc2[N+](=O)[O-])CC1 | 0 | -3 | 4
COC(=O)C(O)(c1ccc(NC(=O)Oc2ccccc2)cc1)C(F)(F)F (stereo not given) | -16 | 3 | 6
Cc1oc2c(c1C(=O)c1ccc(Cl)cc1)C(=O)C(=O)c1ccccc1-2 | -3 | · | ·
Cc1nn(C)c(C(=O)Sc2cccc(Cl)c2)c1[N+](=O)[O-] | 8 | 93* | 27
O=C(O)CCCc1ccc2ccc3cccc4ccc1c2c34 | 5 | 20 | 8
O=C(NNC(=O)C1C2CCCCC21)c1coc(=O)c(Br)c1 (stereo not given) | 0 | 7 | 7
O=C(Nc1nnc(C2CC2)o1)c1ccc(S(=O)(=O)N2CCCc3ccccc32)cc1 | 6 | 94* | 89*
CC(=O)c1ccc(Oc2cc(C)nc(NCc3ccccc3)n2)cc1 | 5 | -9 | -2
Cc1nn(Cc2ccccc2Cl)c2sc(C(=O)Nc3ccccc3N3CCOCC3)cc12 | 0 | -23 | -6
CON=Cc1ccc(Oc2ccc(C)cc2)nc1 | · | -1 | -4
CCCCCCCCCCCCCCCC(=O)OC(CC(=O)O)C[N+](C)(C)C (stereo not given) | · | 99* | 42
COc1ccc(-c2nnc(NC(=O)c3ccc(S(=O)(=O)N4CCCc5ccccc54)cc3)o2)cc1 | -6 | 100* | 98*
Cc1cccc(OCC(=O)NCC(=O)N/N=C/c2cccnc2)c1 | -2 | · | ·
CC1CCN(CC(=O)n2c3c(c4ccccc42)CCCC3)CC1 | 4 | 7 | 4
CC(=NO)c1sc(-c2ccccc2)nc1C | · | 3 | 13
SMILES | BJeLR lethal | ugtP null kill | Sa RN4220 lethal
O=C(CNC(=O)c1cccs1)NN=Cc1cccc(Cl)c1 | · | -1 | 1
Clc1ccc2c(c1)Nc1ccccc1CC2 | 12 | 89* | 6
Cc1ccc(NC(=S)NC(=O)C2CCCC2)c(Br)c1 | · | 93* | 7
O=C(CN1CCCCC1)Nc1cc(Cl)ccc1Oc1ccccc1 | 7 | 30 | 5
COc1ccccc1NC(=O)CN(Cc1ccco1)C(=O)c1ccc(-n2nc(C)cc2C)cc1 | 0 | 2 | 4
CCOC(=O)c1cc(C#N)c(SC(C)C(=O)NC2CCCCC2)nc1C (stereo not given) | · | 7 | 5
O=c1oc2cc(Oc3c([N+](=O)[O-])cc(C(F)(F)F)cc3[N+](=O)[O-])ccc2c2c1CCCC2 | 5 | 94* | 44
NC1CCN(c2c(F)cc3c(=O)c(C(=O)O)cn(C4CC4)c3c2Cl)C1 (stereo not given) | -8 | 100* | 100*
CC(=O)c1c(N2CCN(c3cccc(Cl)c3)CC2)nc(=S)n(-c2ccccc2)c1C | -2 | 83* | 71
CCn1cc(C(=O)O)c(=O)c2cc(F)c(N3CCN(C(=S)NC(=O)c4cccc(F)c4)CC3)cc21 | 4 | 9 | 12
O=C(Nc1cccc(C(F)(F)F)c1)c1cccnc1N1CCN(c2ccccc2)CC1 | -3 | 92* | -10
N/C(=N/OCC(=O)Nc1cccc2ccccc12)c1nonc1N | 4 | · | ·
COC(=O)CCC(=O)NNC(=O)c1ccc(Cl)cc1Cl | 13 | 3 | 2
CCOc1ccc(S(=O)(=O)N2CCN(c3ccccn3)CC2)cc1 | 0 | 9 | 4
Cc1ccc(C)c(N2CCN(C(=O)CN(C)S(=O)(=O)c3ccc4c(c3)CCC(=O)N4)CC2)c1 | 3 | 19 | 6
COc1ccc(C(=O)c2ccc(Cl)c([N+](=O)[O-])c2)cc1 | 67* | 1 | 4
Cc1nn(-c2ccccc2C(F)(F)F)c(=O)c2noc(C)c12 | -10 | 8 | 5
CN(CCCS(=O)(=O)[O-])c1ccc(/C=C/c2ccc3ccccc3[n+]2C)cc1 | 9 | 2 | 2
Cc1cc(C)c2[nH]c(O)c(N=Nc3ccc(C(=O)O)cc3)c2c1 | -15 | 85* | 90*
